Drawing on PubChem BioAssay AID488847 (NMMLSC, 2010), this text covers inhibition of aptamer binding for 94 compounds.

SMILES strings stand for the structures. In all, about 330,000 compounds went through this assay and about 1,900 (0.58%) were called active. What follows is part of a selection rich in actives, with near analogues and random picks from the rest. Values without a mark were called inactive.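 Rule for the calls: active = inhibition of aptamer binding above 40%, roughly 3 SD of noise, on plates passing a quality check; inactive = the rest.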

Chain of Beta-adrenergic receptor kinase 1 (Homo sapiens) (P25098 whole entry, looked up): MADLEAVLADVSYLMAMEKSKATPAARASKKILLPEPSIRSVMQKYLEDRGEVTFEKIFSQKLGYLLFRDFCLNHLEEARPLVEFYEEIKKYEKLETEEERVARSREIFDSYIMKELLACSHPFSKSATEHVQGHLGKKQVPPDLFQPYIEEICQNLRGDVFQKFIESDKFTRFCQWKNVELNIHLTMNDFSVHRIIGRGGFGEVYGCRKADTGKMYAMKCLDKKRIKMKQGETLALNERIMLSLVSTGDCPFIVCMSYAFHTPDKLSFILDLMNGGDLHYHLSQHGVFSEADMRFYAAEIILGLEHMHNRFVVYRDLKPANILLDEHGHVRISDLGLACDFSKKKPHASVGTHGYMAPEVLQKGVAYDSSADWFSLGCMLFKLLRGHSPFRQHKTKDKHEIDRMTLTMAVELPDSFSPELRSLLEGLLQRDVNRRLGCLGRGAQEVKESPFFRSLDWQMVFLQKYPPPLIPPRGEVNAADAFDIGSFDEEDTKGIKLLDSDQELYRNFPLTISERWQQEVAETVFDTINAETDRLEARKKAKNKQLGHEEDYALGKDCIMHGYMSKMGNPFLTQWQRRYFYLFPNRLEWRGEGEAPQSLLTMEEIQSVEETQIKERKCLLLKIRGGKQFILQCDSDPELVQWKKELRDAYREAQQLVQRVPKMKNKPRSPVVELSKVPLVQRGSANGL

The assay has as its target Beta-adrenergic receptor kinase 1 (Homo sapiens) (UniProt P25098). Nature of the assay: compounds blocking aptamer binding on GRK2 – biochemical, human GRK2, bead flow cytometry, HTS, primary screen (AID 488847).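 Note: median bead fluorescence of bound FAM aptamer so fluorescent compounds give negative values.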 The following applies: FAM-aptamer displacement from GRK2, at 10 µM, active compounds read high. For orientation: In flow cytometry, cells or beads pass a laser one at a time.
Consider `NC(=O)C1CCN(C(=O)c2ccc3c(=O)n(Cc4cccc(Br)c4)c(=S)[nH]c3c2)CC1`, for which the inhibition of aptamer binding is 69% (active).

Turning to `CCN(CC(=O)NCc1ccc(Cl)cc1)C(=O)c1c(C)noc1C`, the inhibition of aptamer binding was 0%.

In the case of `O=C(C1CCCN(S(=O)(=O)c2ccc([N+](=O)[O-])cc2)C1)N1CCCCC1` (centres undefined), the inhibition of aptamer binding is 53% (active).

With `N/C(=N\OC(=O)CCC1CCCCC1)c1ccccn1`, the inhibition of aptamer binding is 0%.

As for `O=C(NCCCN1CCCCCC1)c1ccc(N2CCCC2=O)cc1`, the inhibition of aptamer binding is 43% (active).

`COc1ccc(Nc2nc(=O)[nH]nc2C)cc1`: the inhibition of aptamer binding is 4%.

Regarding `COc1ccc(C(=O)NCCNc2ccc([N+](=O)[O-])cn2)cc1`, the inhibition of aptamer binding is 45% (active).

Turning to `COc1ccc(OC)c(CNC(=O)Cn2nc(C)c3c(C)n(-c4ccc(C)cc4)nc3c2=O)c1`, the inhibition of aptamer binding was 0%.

Consider `O=C(COC(=O)CSc1ccccc1)Nc1ccc(F)cc1F`, for which the inhibition of aptamer binding is 3%.

On to `CCCCn1nc(C(=O)OCC(=O)Nc2sccc2C(N)=O)c2ccccc2c1=O`, for which the inhibition of aptamer binding is 84% (active).

Regarding `Cc1ccccc1NC(=O)c1cnn(-c2ccccc2)c1NC(=O)c1ccco1`, the inhibition of aptamer binding is 3%.

Regarding `CCc1cc2c(=O)c(-c3nc4ccccc4n3C)c(CCCC(=O)O)oc2cc1OC(=O)C(C)(C)C`, the inhibition of aptamer binding was 1%.

Consider `Cc1cc(C)n(C(=O)c2ccc(S(=O)(=O)N3CCCC3)cc2)n1`, for which the inhibition of aptamer binding was 2%.

In the case of `Cc1cccc2nc(CNc3ccc(F)cc3)cn12`, the inhibition of aptamer binding was 2%.

For the compound `CCOC(=O)c1sc2nc(CSc3ccccc3)[nH]c(=O)c2c1C`, the inhibition of aptamer binding was 75% (active).

In the case of `Cn1c(=O)[nH]c(=O)c2c1nc(N1CCN(CCO)CC1)n2CCSc1nc2ccccc2s1`, the inhibition of aptamer binding is 0%.

As for `C/C=C\C=C\C(=O)N1CC2(CC(c3cccc(NC(=O)/C(C)=C\C)c3)=NO2)C[C@H]1C(N)=O` (some centres undefined), the inhibition of aptamer binding was 1%.

Regarding `O=C(NNC(=S)NC1CC2CCC1C2)c1ccc(Cl)cc1` (centres undefined), the inhibition of aptamer binding was 2%.

For the compound `CCC(C)(C(=O)NC1CCCC1)N(C(=O)CNC(C)=O)c1ccc(C)cc1` (centres undefined), the inhibition of aptamer binding was 3%.

On to `O=C(CNC(=O)c1ccc(Br)o1)Nc1ccccc1`, for which the inhibition of aptamer binding is 1%.

Regarding `CCCCc1nc2ccccc2c(=O)n1NC(=O)c1c(O)c2cccc3c2n(c1=O)CC3`, the inhibition of aptamer binding is 0%.

As to `O=C(NC1C2CC3CC(C2)CC1C3)c1ccc(N2CCNCC2)c([N+](=O)[O-])c1` (centres undefined), the inhibition of aptamer binding was 98% (active).

With `CC(C)=C(NC(=O)c1ccco1)C(=O)NCCc1nc2ccccc2[nH]1`, the inhibition of aptamer binding is 0%.

As for `COc1ccccc1C(=O)N(Cc1ccc(C)o1)C1CCS(=O)(=O)C1` (centres undefined), the inhibition of aptamer binding was 43% (active).

For `O=C(Nc1ccccc1-c1nc2ccccc2[nH]c1=O)c1cccs1`, the inhibition of aptamer binding was 1%.

In the case of `CCOC(=O)c1c(C)[nH]c(C)c1S(=O)(=O)NCCCc1ccco1`, the inhibition of aptamer binding is 0%.

As for `O=c1[nH]nc(Cc2ccccn2)c2ccccc12`, the inhibition of aptamer binding is 0%.

As to `C1=C(CCNc2ncnc3c2cnn3-c2ccccc2)CCCC1`, the inhibition of aptamer binding was 0%.

As for `COc1ccccc1N1CCN(CC(=O)Nc2ccnn2C2CCCC2)CC1`, the inhibition of aptamer binding is 0%.

`COc1ccccc1NC(=O)C1CCN(C(=O)c2ccc(C(C)(C)C)cc2)CC1`: the inhibition of aptamer binding was 0%.

For `Cc1ccccc1-n1cc(CNC(=O)CC2C(=O)NCCN2C/C=C/c2ccccc2)cn1` (centres undefined), the inhibition of aptamer binding is 0%.

For the compound `S=c1nc2ccccc2c2nc(-c3cccnc3)[nH]n12`, the inhibition of aptamer binding was 0%.

Turning to `CC(=O)N1CC[n+]2c(-c3ccc([N+](=O)[O-])cc3)csc21`, the inhibition of aptamer binding is 92% (active).

In the case of `COc1ccc(S(=O)(=O)NCC(c2ccc(C)cc2)N2CCN(C)CC2)cc1OC` (centres undefined), the inhibition of aptamer binding is 0%.

Regarding `COc1cc(OC)cc(C(=O)OCC(=O)Nc2sccc2C(N)=O)c1`, the inhibition of aptamer binding is 0%.

In the case of `C/C(=N\Nc1nc(Nc2ccccc2)nc(N2CCOCC2)n1)c1cccs1`, the inhibition of aptamer binding is 0%.

With `COc1cc(OC)cc(C(=O)Nc2nnc(SCC(=O)NCC3CCCO3)s2)c1` (centres undefined), the inhibition of aptamer binding is 0%.

Turning to `S=C(Nc1cccnc1)Nc1ccccn1`, the inhibition of aptamer binding is 1%.

With `COc1ccc(NC(=O)CCS(=O)(=O)c2cc3c(cc2Cl)NC(=O)CO3)cc1OC`, the inhibition of aptamer binding was 0%.

With `Cc1ncc(CC(=O)n2cc(C(=O)c3cc(Cl)ccc3O)cn2)s1`, the inhibition of aptamer binding was 6%.

Regarding `O=C(O)/C(=C/c1cccnc1)NC(=O)c1ccccc1`, the inhibition of aptamer binding is 53% (active).

Regarding `COc1ccc(C(=O)CCC(=O)Nc2ccc(Cl)cc2)cc1`, the inhibition of aptamer binding is 1%.

Consider `COC(=O)c1c(C)[nH]c(C)c1-c1ccc([N+](=O)[O-])cc1`, for which the inhibition of aptamer binding is 0%.

As to `CCOc1ccc(S(=O)(=O)Nc2cccc(C(=O)NCC3(N4CCCCC4)CCCCC3)c2)cc1`, the inhibition of aptamer binding is 0%.

On to `O=C(NNc1ncnc2c1cnn2-c1ccccc1)c1ccco1`, for which the inhibition of aptamer binding was 97% (active).

For `Cc1ccc(NC(=O)COc2ccc(/C=C3/NC(=O)NC3=O)cc2)cc1`, the inhibition of aptamer binding is 0%.

As to `CCCCN(CC)C(=O)c1ccc2c(c1)OCO2`, the inhibition of aptamer binding is 3%.

As for `O=C(NCc1cccc(Cl)c1)C1CCC(=O)N(C2CC2)C1` (centres undefined), the inhibition of aptamer binding was 30%.

On to `CN(C(=O)CC(NC(=O)c1ccccc1)(c1ccccc1)c1ccccc1)c1ccccc1`, for which the inhibition of aptamer binding was 1%.

Turning to `Cc1ccc(C(CNC(=O)Nc2ccccc2)N2CCN(C)CC2)cc1` (centres undefined), the inhibition of aptamer binding is 0%.

For `Cc1ccc(C(=O)COC(=O)CCCC(=O)NC2CCCCC2)cc1[N+](=O)[O-]`, the inhibition of aptamer binding is 0%.

`CCN1C(=O)[C@H]2[C@@H](c3ccc(-c4ccc(OC)cc4)cc3)N[C@@](Cc3ccccc3)(C(=O)OC)[C@H]2C1=O`: the inhibition of aptamer binding is 43% (active).

Turning to `C=CC1=C(C(=O)O)N2C(=O)[C@@H](NC(=O)/C(=N\OCC(=O)O)c3csc(N)n3)[C@H]2SC1`, the inhibition of aptamer binding is 66% (active).

On to `CCN1C(=O)/C(=C\N2CCN(c3cccc(Cl)c3)CC2)SC1=S`, for which the inhibition of aptamer binding was 3%.

Regarding `C/C=C(/C)C(=O)Nc1cccc(C2=NOC3(C2)C[C@@H](C(N)=O)N(C(=O)C2(C)CC2)C3)c1` (some centres undefined), the inhibition of aptamer binding was 1%.

For `Cc1cc(/C=C2/SC(=O)N(CC(=O)OC(C)C)C2=O)c(C)n1C`, the inhibition of aptamer binding was 2%.

For `CCOC(=O)C1CCN(C(c2cc3cc(C)cc(C)c3[nH]c2=O)c2nnnn2C2CCCCC2)CC1` (centres undefined), the inhibition of aptamer binding was 0%.

Consider `COc1ccccc1NC(=O)COc1ccc(C(=O)OCC(=O)N(C(C)C)C(C)C)cc1OC`, for which the inhibition of aptamer binding is 0%.

As for `N#Cc1c(-c2ccccc2)nc(SCc2ccc([N+](=O)[O-])cc2)[nH]c1=O`, the inhibition of aptamer binding is 5%.

`CN(CCc1ccccn1)S(=O)(=O)c1ccc2c3c(cccc13)C(=O)N2`: the inhibition of aptamer binding was 0%.

In the case of `O=C(N/C(=C/c1ccc(Cl)cc1)C(=O)N1CCCCC1)c1ccco1`, the inhibition of aptamer binding is 0%.

`CC1CCN(CC(=O)Nc2nccs2)CC1`: the inhibition of aptamer binding is 1%.

On to `COc1ccc(CN2C3CCCC2CC(NC(=O)c2cccc(F)c2)C3)cc1` (centres undefined), for which the inhibition of aptamer binding was 0%.

For the compound `CC(C)CN(C(=O)c1ccc2c(c1)OCO2)C1CCS(=O)(=O)C1` (centres undefined), the inhibition of aptamer binding was 2%.

`Cc1ccc(S(=O)(=O)N2CCN(CC(=O)N/N=C/c3cc([N+](=O)[O-])ccc3Cl)CC2)cc1`: the inhibition of aptamer binding is 0%.

For `Cc1nc(S(=O)(=O)c2ccc(Br)cc2)nc2c1CCC2`, the inhibition of aptamer binding was 5%.

`O=C(CSc1nc2ccccc2c(=O)n1Cc1ccc(F)cc1)NCC1CCCO1` (centres undefined): the inhibition of aptamer binding is 0%.

For the compound `CC(=O)c1ccc(N2CCN(C(=O)c3ccc4nc[nH]c4c3)CC2)cc1`, the inhibition of aptamer binding is 66% (active).

Regarding `CCCc1nc2ccccc2c(=O)n1NC(=O)c1c(O)c2ccccc2[nH]c1=O`, the inhibition of aptamer binding was 92% (active).

On to `COc1cccc2c1OCC(C(=O)NCc1ccc(Cl)cc1Cl)=C2`, for which the inhibition of aptamer binding is 0%.

In the case of `CC(CC(=O)Nc1ccccc1)n1ccnc1` (centres undefined), the inhibition of aptamer binding was 1%.

As to `CC(=O)N1CCC(C(=O)Nc2nc(-c3ccccc3)ns2)CC1`, the inhibition of aptamer binding was 0%.

In the case of `CC(C)(C)OC(=O)N/N=C/c1ccc(C(=O)O)cc1`, the inhibition of aptamer binding is 0%.

In the case of `Cc1ccc(CN2C(=O)N/C(=C/c3cc(C)n(-c4ccccn4)c3C)C2=O)cc1`, the inhibition of aptamer binding is 1%.

Turning to `CCOC(=O)N1CCN(C(=O)c2ccc(CN(c3ccc(C)c(C)c3)S(C)(=O)=O)cc2)CC1`, the inhibition of aptamer binding was 3%.

For `S=C(NNC(=S)NC1CC2CCC1C2)NC1CC2C=CC1C2` (centres undefined), the inhibition of aptamer binding was 0%.

As to `CC(c1nnc(SCC(=O)Nc2sccc2C#N)n1-c1ccc(Cl)cc1)N(C)C` (centres undefined), the inhibition of aptamer binding is 0%.

Take `CC(=O)c1ccc(N2CCN(C(=O)CCc3ccccc3)CC2)cc1`: the inhibition of aptamer binding was 0%.

As to `Cc1cccc(N2C(=O)c3ccc(C(=O)Nc4cccc(C(=O)O)c4)cc3C2=O)c1`, the inhibition of aptamer binding is 0%.

For the compound `COc1cccc(C2SCC(=O)N2c2cccc(C)c2)c1OC` (centres undefined), the inhibition of aptamer binding is 2%.

Regarding `CO/N=C(/CS(=O)(=O)c1ccc(Br)cc1)c1ccc(OC)cc1`, the inhibition of aptamer binding is 2%.

As to `Cc1ccc(C(C)NC(=O)Cn2nc(C)c([N+](=O)[O-])c2C)cc1` (centres undefined), the inhibition of aptamer binding is 2%.

Consider `Cc1nn(Cc2ccc(F)cc2)c(C)c1NC(=O)c1noc2c1CCc1ccccc1-2`, for which the inhibition of aptamer binding was 73% (active).

In the case of `CCOC(=O)c1cc2c(n(-c3ccc(C)cc3)c1=O)CCCC2=O`, the inhibition of aptamer binding is 0%.

Turning to `CCOC(=O)c1ccc(N/C(=N/S(=O)(=O)c2ccccc2)c2ccccc2)cc1`, the inhibition of aptamer binding was 0%.

As to `Cc1ccccc1-c1nnn(CC(=O)c2ccc(S(=O)(=O)N3CCCC3)cc2)n1`, the inhibition of aptamer binding is 47% (active).

On to `O=S(=O)(Nc1cccc(-c2ccc(N3CCOCC3)nn2)c1)c1ccc(Cl)c(Cl)c1`, for which the inhibition of aptamer binding is 0%.

Consider `COc1ccc(CNC(=O)COc2ccccc2C(=O)c2cnn(-c3ccccc3)c2)cc1OC`, for which the inhibition of aptamer binding was 1%.

Regarding `Cc1ccc(/C=C2/SC(=S)N(CCC(=O)NCCCN3CCOCC3)C2=O)cc1`, the inhibition of aptamer binding was 5%.

As to `CCC(C)N1C(=O)S/C(=C/c2ccc(Sc3nc4ccccc4[nH]3)o2)C1=O` (centres undefined), the inhibition of aptamer binding was 1%.

Consider `CCN1/C(=C/c2ccc3ccc(C)cc3[n+]2CC)Sc2ccccc21`, for which the inhibition of aptamer binding was 94% (active).

As to `CC(C)c1ccc(Nc2nnc(SCC(=O)c3nnc(-c4ccccc4)o3)s2)cc1`, the inhibition of aptamer binding was 0%.

For the compound `Cc1ccc(C(=O)N/C(=C/c2cccnc2)C(=O)O)cc1`, the inhibition of aptamer binding is 0%.

`Cc1ccc(S(=O)(=O)CCC(=O)OCC(=O)NCCc2ccc(S(N)(=O)=O)cc2)cc1`: the inhibition of aptamer binding is 0%.
